# Measured values published in the supplement of paper PMC6411743.
# ± gives the standard deviation of the averaged measurements. Of roughly 6,200 targets only a part is listed; those with the largest changes were picked by preference.
# Legend:
# Assay in all cases: NP40-soluble protein abundance relative to vehicle (solubility fold change) (ratio); higher = more soluble protein in presence of AMP-PNP
# [1] = molecular target: T1, DDX52 (UniProt Q9Y2R4)
# T1 sequence (whole entry): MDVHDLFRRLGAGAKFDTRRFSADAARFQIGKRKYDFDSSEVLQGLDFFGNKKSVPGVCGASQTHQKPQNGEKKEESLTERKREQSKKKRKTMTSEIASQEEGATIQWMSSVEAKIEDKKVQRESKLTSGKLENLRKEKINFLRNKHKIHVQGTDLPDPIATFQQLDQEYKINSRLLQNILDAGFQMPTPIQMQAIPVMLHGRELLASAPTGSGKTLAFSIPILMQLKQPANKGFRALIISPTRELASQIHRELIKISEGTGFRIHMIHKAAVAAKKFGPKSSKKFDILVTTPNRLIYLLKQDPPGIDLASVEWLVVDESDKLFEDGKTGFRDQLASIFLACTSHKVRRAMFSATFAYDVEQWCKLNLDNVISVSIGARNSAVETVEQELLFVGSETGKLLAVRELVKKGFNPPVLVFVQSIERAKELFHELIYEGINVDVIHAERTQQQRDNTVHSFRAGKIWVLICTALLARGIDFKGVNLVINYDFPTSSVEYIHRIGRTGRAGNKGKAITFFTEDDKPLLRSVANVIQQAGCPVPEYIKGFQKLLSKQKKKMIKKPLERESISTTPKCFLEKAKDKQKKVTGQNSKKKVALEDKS
# In short: (§1)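 Crude Jurkat lysate, prepared by Dounce homogenisation, was exposed to eight concentrations from 0.1 to 10 mM for 10 min at room temperature and then 3 min at 37 °C. Solubilisation used 0.8% NP40 with benzonase for 60 min at 4 °C, followed by ultracentrifugation and TMT labelling of the supernatant for LC-MS/MS. After vsn normalisation of intensities, each value is the fold change against the detergent-processed vehicle within each replicate, across three independent experiments.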
# [2] = molecular target: T2, NKIRAS1 (UniProt Q9NYS0)
# T2 sequence (whole entry): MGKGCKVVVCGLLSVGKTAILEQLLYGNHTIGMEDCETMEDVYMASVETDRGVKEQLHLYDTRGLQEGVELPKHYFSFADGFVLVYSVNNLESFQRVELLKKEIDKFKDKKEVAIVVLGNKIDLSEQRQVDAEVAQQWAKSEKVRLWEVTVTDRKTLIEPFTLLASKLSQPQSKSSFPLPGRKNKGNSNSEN
# In short: as §1
# [3] = molecular target: T3, POLG2 (UniProt Q9UHN1)
# T3 sequence (whole entry): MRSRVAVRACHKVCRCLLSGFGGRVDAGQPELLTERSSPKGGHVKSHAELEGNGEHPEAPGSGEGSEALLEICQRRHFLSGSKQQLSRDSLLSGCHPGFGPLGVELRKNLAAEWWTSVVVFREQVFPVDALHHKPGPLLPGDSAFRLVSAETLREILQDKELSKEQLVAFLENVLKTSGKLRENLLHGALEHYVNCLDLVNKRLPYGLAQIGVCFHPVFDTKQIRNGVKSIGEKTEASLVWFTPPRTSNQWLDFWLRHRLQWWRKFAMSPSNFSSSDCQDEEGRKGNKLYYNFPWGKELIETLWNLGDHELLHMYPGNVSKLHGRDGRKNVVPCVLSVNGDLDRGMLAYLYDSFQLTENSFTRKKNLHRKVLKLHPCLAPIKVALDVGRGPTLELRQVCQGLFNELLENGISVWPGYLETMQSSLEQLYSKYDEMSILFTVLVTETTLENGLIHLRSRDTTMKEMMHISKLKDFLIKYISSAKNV
# In short: as §1
# [4] = molecular target: T4, PRKRIP1 (UniProt Q9H875)
# T4 sequence (whole entry): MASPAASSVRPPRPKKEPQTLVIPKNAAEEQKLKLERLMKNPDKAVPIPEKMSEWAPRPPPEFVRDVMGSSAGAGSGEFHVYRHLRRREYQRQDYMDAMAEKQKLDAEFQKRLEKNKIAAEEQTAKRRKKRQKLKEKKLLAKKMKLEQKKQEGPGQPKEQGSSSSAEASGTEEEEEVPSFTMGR
# In short: as §1
# [5] = molecular target: T5, SNX6 (UniProt Q9UNH7)
# T5 sequence (whole entry): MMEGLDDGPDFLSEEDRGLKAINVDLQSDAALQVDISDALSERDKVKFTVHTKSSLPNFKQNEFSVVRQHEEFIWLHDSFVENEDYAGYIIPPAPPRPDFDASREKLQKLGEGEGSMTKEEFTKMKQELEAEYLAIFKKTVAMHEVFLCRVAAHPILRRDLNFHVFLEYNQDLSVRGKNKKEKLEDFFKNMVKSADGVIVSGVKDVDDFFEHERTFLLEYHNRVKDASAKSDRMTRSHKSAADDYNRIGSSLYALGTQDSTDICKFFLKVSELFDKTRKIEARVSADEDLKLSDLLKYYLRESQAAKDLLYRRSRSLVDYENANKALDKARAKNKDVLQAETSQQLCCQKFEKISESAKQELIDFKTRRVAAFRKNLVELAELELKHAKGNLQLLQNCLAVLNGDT
# In short: as §1
# [6] = molecular target: T6, TFIP11 (UniProt Q9UBB9)
# T6 sequence (whole entry): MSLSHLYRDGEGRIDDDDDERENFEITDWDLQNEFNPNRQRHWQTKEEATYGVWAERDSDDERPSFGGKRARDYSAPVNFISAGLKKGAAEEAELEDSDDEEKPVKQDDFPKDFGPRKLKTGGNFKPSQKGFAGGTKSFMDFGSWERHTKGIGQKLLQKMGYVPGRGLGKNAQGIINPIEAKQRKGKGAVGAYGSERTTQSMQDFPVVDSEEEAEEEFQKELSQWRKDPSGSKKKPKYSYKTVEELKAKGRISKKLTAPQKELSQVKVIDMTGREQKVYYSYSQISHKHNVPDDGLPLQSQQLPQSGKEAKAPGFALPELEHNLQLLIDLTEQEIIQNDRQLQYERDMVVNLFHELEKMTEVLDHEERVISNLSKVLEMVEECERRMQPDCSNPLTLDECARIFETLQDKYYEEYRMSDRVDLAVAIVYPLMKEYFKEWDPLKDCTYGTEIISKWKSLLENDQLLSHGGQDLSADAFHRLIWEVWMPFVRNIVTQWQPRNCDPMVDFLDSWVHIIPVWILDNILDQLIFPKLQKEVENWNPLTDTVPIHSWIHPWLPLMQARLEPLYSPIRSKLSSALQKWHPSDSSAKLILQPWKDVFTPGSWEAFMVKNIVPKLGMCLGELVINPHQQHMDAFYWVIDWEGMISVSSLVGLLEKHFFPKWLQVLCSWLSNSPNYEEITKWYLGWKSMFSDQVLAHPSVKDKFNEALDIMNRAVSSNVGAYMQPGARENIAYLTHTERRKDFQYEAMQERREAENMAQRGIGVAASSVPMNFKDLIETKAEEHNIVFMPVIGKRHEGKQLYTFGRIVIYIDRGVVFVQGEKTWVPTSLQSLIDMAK
# In short: as §1
# [7] = molecular target: T7, UniProt Q9BY77|Q9BY77-2
# T7 sequence (whole entry): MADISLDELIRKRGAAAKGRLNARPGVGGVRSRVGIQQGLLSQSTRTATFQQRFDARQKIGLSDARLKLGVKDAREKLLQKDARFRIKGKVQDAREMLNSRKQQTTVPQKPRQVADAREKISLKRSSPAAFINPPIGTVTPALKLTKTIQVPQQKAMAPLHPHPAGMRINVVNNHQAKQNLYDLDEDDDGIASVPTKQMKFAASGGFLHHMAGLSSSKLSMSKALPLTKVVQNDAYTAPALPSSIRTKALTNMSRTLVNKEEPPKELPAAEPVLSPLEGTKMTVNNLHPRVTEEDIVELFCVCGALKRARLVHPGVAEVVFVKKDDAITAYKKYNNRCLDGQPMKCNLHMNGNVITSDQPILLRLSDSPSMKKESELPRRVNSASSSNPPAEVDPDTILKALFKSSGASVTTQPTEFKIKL
# In short: as §1
smiles,measurement,setting,value
Nc1ncnc2c1ncn2[C@@H]1O[C@H](COP(=O)(O)OP(=O)(O)NP(=O)(O)O)[C@@H](O)[C@H]1O [adenylyl imidodiphosphate],NP40-soluble protein abundance,[1]; concentration: 1mM,1.08 ± 0.094
same,NP40-soluble protein abundance,[1]; concentration: 2mM,1.1 ± 0.047
same,NP40-soluble protein abundance,[1]; concentration: 4mM,1.18 ± 0.07
same,NP40-soluble protein abundance,[1]; concentration: 6mM,1.22 ± 0.038
same,NP40-soluble protein abundance,[1]; concentration: 8mM,1.28 ± 0.055
same,NP40-soluble protein abundance,[1]; concentration: 10mM,1.39 ± 0.046
same,NP40-soluble protein abundance,[2]; concentration: 1mM,1 ± 0.033
same,NP40-soluble protein abundance,[2]; concentration: 2mM,1.025 ± 0.0079
same,NP40-soluble protein abundance,[2]; concentration: 4mM,0.981 ± 0.024
same,NP40-soluble protein abundance,[2]; concentration: 6mM,0.988 ± 0.027
same,NP40-soluble protein abundance,[2]; concentration: 8mM,1 ± 0.018
same,NP40-soluble protein abundance,[2]; concentration: 10mM,0.9796 ± 0.0011
same,NP40-soluble protein abundance,[3]; concentration: 1mM,0.994 ± 0.073
same,NP40-soluble protein abundance,[3]; concentration: 2mM,1.03 ± 0.056
same,NP40-soluble protein abundance,[3]; concentration: 4mM,0.996 ± 0.072
same,NP40-soluble protein abundance,[3]; concentration: 6mM,1.06 ± 0.051
same,NP40-soluble protein abundance,[3]; concentration: 8mM,1.07 ± 0.043
same,NP40-soluble protein abundance,[3]; concentration: 10mM,1.05 ± 0.021
same,NP40-soluble protein abundance,[4]; concentration: 1mM,1.03 ± 0.053
same,NP40-soluble protein abundance,[4]; concentration: 2mM,1.14 ± 0.12
same,NP40-soluble protein abundance,[4]; concentration: 4mM,1.1 ± 0.11
same,NP40-soluble protein abundance,[4]; concentration: 6mM,1.14 ± 0.073
same,NP40-soluble protein abundance,[4]; concentration: 8mM,1.16 ± 0.1
same,NP40-soluble protein abundance,[4]; concentration: 10mM,1.15 ± 0.15
same,NP40-soluble protein abundance,[5]; concentration: 1mM,0.992 ± 0.031
same,NP40-soluble protein abundance,[5]; concentration: 2mM,1.03 ± 0.12
same,NP40-soluble protein abundance,[5]; concentration: 4mM,0.991 ± 0.069
same,NP40-soluble protein abundance,[5]; concentration: 6mM,1.03 ± 0.076
same,NP40-soluble protein abundance,[5]; concentration: 8mM,1 ± 0.077
same,NP40-soluble protein abundance,[5]; concentration: 10mM,1.03 ± 0.079
same,NP40-soluble protein abundance,[6]; concentration: 1mM,1.01 ± 0.028
same,NP40-soluble protein abundance,[6]; concentration: 2mM,1.01 ± 0.033
same,NP40-soluble protein abundance,[6]; concentration: 4mM,1.07 ± 0.042
same,NP40-soluble protein abundance,[6]; concentration: 6mM,1.08 ± 0.05
same,NP40-soluble protein abundance,[6]; concentration: 8mM,1.09 ± 0.015
same,NP40-soluble protein abundance,[6]; concentration: 10mM,1.13 ± 0.039
same,NP40-soluble protein abundance,[7]; concentration: 1mM,1 ± 0.038
same,NP40-soluble protein abundance,[7]; concentration: 2mM,1.06 ± 0.064
same,NP40-soluble protein abundance,[7]; concentration: 4mM,1.04 ± 0.042
